Screening data (PubChem)
In the library only some 4.1% were active in any assay of this set; here they are far more common.
MazF activator: activators of E. coli MazEF toxin-antitoxin RNase, primary screen, biochemical, fluorescence, uHTS; activation, % at 20 µM; 0.32% of 350,000 active; FAM/BHQ RNA-DNA oligo cleavage fluorescence, 5 h; in the data active means activation above about 50%
Target sequence (P0AE70 whole entry, looked up): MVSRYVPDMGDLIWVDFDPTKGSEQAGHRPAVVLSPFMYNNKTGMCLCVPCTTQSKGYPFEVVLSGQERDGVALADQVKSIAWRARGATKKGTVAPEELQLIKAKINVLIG
Anthrax LF prot: Bacillus anthracis LF protease inhibitors, primary screen, biochemical, multiplex microsphere, MLPCN library; multiplex microsphere protease cleavage assay; inhibition, % at 10 µM; 0.12% of 360,000 active
BoNT-A LC inh2: BoNT/A light chain protease inhibitors, primary screen, biochemical, flow cytometry, MLPCN library | AID 588499, 2011 | 0.17% of 360,000 active | Botulinum neurotoxin type A light chain protease (Clostridium botulinum A str. ATCC 3502) | inhibition, % at 10 µM | multiplex microsphere protease substrate cleavage
DUSP3 inh: VHR1 phosphatase inhibitors, primary screen, biochemical, absorbance, uHTS. Dual specificity protein phosphatase 3 (Homo sapiens), P51452. recombinant VHR phosphatase, pNPP absorbance. inhibition, % at 13.3 µM. 0.52% of 290,000 active; in the data active means inhibition above about 50%
Target sequence (P51452 whole entry, looked up): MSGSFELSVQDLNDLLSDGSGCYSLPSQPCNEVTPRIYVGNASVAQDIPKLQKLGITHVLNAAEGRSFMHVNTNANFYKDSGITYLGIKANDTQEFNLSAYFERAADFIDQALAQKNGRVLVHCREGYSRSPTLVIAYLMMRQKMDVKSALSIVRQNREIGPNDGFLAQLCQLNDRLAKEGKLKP
Bead autofluor: flagged as autofluorescent in microsphere protease counterscreen; compound autofluorescence counterscreen, microsphere flow cytometry; stronger effect = higher value; fluorescence intensity (test concentration not listed); 3.1% of 360,000 active; AID 624483; in the data active means fluorescence intensity above about 16000; inconclusive means no clear call, values can overlap the other calls
BoNT-F LC inh: BoNT/F light chain protease inhibitors, primary screen, biochemical, flow cytometry, MLPCN library; Botulinum neurotoxin type F light chain protease (Clostridium botulinum); Multiplex microsphere protease cleavage assay; inhibition, % at 10 µM; 0.22% of 360,000 active; AID 588497, 2011; in the data active means inhibition above about 35%, passing the limit was not always enough; inconclusive means no clear call, values can overlap the other calls
Large screens that a line does not name were inactive. Unless noted, no stated cut-off is given here; in the data, active means inhibition above about 30%; inconclusive means no clear call, values can overlap the other calls; inactive means below that.

Cn1c(CSCc2ccc(Cl)cc2)n[nH]c1=S	DUSP3 inh 52
CC12CCC(=O)C=C1CCC1C2CCC2(C)C1CC1C3C(=O)N(Cc4ccccc4)C(=O)C3CC(=O)C12 (stereo not drawn)	none (no result: DUSP3 inh)
Cc1nnc(NC(=O)C2CCCN(c3ncccn3)C2)s1 (stereo not drawn)	Bead autofluor 22811
O=C(CCCn1cc([N+](=O)[O-])cn1)Nc1ccc2c(c1)OCO2	none
CC1(C(=O)NS(=O)(=O)c2ccc(Cl)cc2)CCN1C(=O)c1ccc(C2CCCCC2)cc1 (stereo not drawn)	none (no result: MazF activator, DUSP3 inh)
Cc1ccc(-c2cc(-c3ccccc3)nc(N)c2C#N)o1	MazF activator 83
CC(C)(C)C(=O)Nc1ccccc1C(=O)Nc1cc(Cl)ccc1Cl	Bead autofluor 23417
COc1ccc(NC(=O)c2ccco2)c(OC)c1	none
O=Cc1cccn1Cc1ccc(Cl)cc1Cl	Bead autofluor 23592
CCOc1ccccc1NC(=O)CN(c1cc(C)cc(C)c1)S(=O)(=O)c1c(C)noc1C	none
CCOC(=O)[C@]12CCCC=C1N(Cc1cccc3ccccc13)C(=O)[C@H](CC(=O)NCC1CCCCC1)C2	none (no result: MazF activator, DUSP3 inh)
CC1=C(C(=O)OCC2CCCO2)C(c2ccccc2OC(C)C)C2=C(CC(c3ccco3)CC2=O)N1 (stereo not drawn)	none
COc1ccc(N(CC(=O)NCCSc2ccccc2)S(C)(=O)=O)cc1	none
CCc1nccn1CCC(=O)N1CCCC(N2CCN(c3cccc(Cl)c3)CC2)C1 (stereo not drawn)	none
CCc1ccc(CNn2cnnc2SCC(=O)NC(C)(C)C)cc1	Bead autofluor 16664
CCC(C)NC(=O)CSc1nc2ccccc2c(=O)n1CCCC(=O)NCC1CCCO1 (stereo not drawn)	BoNT-A LC inh2 inconclusive, Bead autofluor 22505
CCN(CC)CC(C)OC(=O)c1cc(OC)c(OC)c(OC)c1 (stereo not drawn)	BoNT-A LC inh2 inconclusive, Bead autofluor 19405
CN1/C(=C/C2CC(=O)NC2=O)C(C)(C)c2ccccc21 (stereo not drawn)	Bead autofluor 19664
O=C(CCc1ccccc1)Nc1ncn[nH]1	DUSP3 inh 53
COc1cc(CC(=O)Nc2nccs2)cc(OC)c1OC	BoNT-A LC inh2 inconclusive, Bead autofluor 22884
CCc1nnc(NC(=O)CSc2ncnc3scc(-c4ccc(C)cc4)c23)s1	MazF activator 85.7
CCOC(=O)/C=c1\s/c(=C\c2ccc(C(=O)OC)cc2)c(=O)n1CC(=O)Nc1ccccc1	none
COC(=O)c1cnc(SC)nc1C	BoNT-A LC inh2 inconclusive, Bead autofluor 20134
COc1ccccc1C#Cc1cnc2c(c1)C(=O)N([C@H](C)CO)C[C@H](C)[C@@H](CN(C)S(=O)(=O)c1cn(C)cn1)O2	none (no result: DUSP3 inh)
CC(=O)Nc1cccc(NC(=O)COc2ccc3c(c2)OCO3)c1	none
CCN(CC)c1ccc(/C=C2\CCC(/C=N/NC(=O)c3ccc(=O)n(C)c3)=C2N2CCOCC2)cc1	none
Cc1ccc2c(c1)=N/C(=N\c1[nH]c(O)c3ccccc13)N=2	MazF activator 58 (no result: DUSP3 inh)
CCCn1c(SCC(=O)Nc2nnc(C(C)C)s2)nc2c1c(=O)n(C)c(=O)n2C	none
O=C(NC1CCCCC1)N1CCN(c2ncccn2)CC1	Bead autofluor 23207
COc1ccc(CCNC2CC(=O)N(CCc3ccccc3)C2=O)cc1 (stereo not drawn)	none
CCOc1cc(OCC)cc(C(=O)N2CCC[C@@H]2C(=O)N2CCC[C@@H]2C(=O)NCc2ccccc2Cl)c1	none (no result: MazF activator, DUSP3 inh)
CC1(C)NC(=O)N(CCOCCOc2ccc3ccccc3c2Br)C1=O	Bead autofluor 21501
O=C(CN1CCOCC1)Nc1ncc(Cc2ccccc2Cl)s1	none
CCOCCc1nnc(NC(=O)CCc2ccccc2)s1	none
Cc1cc(C)n2nc(C(F)(F)F)c(-c3ccccc3)c2n1	none
